# According to PubChem BioAssay (NCATS):
# Inconclusive results are not listed. Unmarked numbers belong to inactive results. Activity calls are given as the source filed them. Calls follow the shape of the dose curve; as a rule, active = well fitted curve in the direction sought with a large enough effect; inconclusive = small, poorly fitted or top-dose-only effect, or another doubt; inactive = no such curve, though single readings can be large; an effect the other way counts as inactive or inconclusive.
# Experiments:
# [1] = qHTS of pediatric cancer cell lines to identify multiple opportunities for drug repurposing: Primary screen for OHS-50 cells (AID 1347103); also: nearly all actives have a fitted effect of over 40% in size;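 as to activity change, negative = cytotoxic: plate controls were DMSO neutral control for no effect and bortezomib positive control for full effect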
# Summary of the method: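 Cells (500-1,000/well) rested 5 h, then received compounds for 48 h; metabolically active cells were measured by CellTiter-Glo luminescence. Final concentrations spanned up to 46 µM (MIPE, 11-point) or 0.59 nM-46 µM (NPC, 8-point) in primary screens, 11-point in follow-ups.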
# [2] = qHTS of pediatric cancer cell lines to identify multiple opportunities for drug repurposing: Primary screen for RD cells (AID 1347104); also: nearly all actives have a fitted effect of over 55% in size;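 as to activity change, negative = cytotoxic: plate controls were DMSO for no effect and bortezomib for full effect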
# Summary of the method: (§1)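 Luminescence from CellTiter-Glo served as readout of metabolically active cells after 48 h compound exposure. Titrations: MIPE 11-point, from 0.78 nM; NPC 8-point, from 0.59 nM (final). Concentration-response curves came straight from the primary screen.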
# [3] = qHTS of pediatric cancer cell lines to identify multiple opportunities for drug repurposing: Primary screen for MG 63 (6-TG R) cells (AID 1347105); also: nearly all actives have a fitted effect of over 50% in size; as to activity change, negative = cytotoxic: % is scaled to controls: 0 for no effect and ±100 for the full control effect
# Summary of the method: as §1
# [4] = qHTS of pediatric cancer cell lines to identify multiple opportunities for drug repurposing: Primary screen for Rh41 cells (AID 1347108); also: nearly all actives have a fitted effect of over 70% in size;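 as to activity change, negative = cytotoxic: series mostly up to about 46 µM; luminescence drop marks cytotoxic hits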
# Summary of the method: as §1
# [5] = qHTS of pediatric cancer cell lines to identify multiple opportunities for drug repurposing: Confirmatory screen for NB1643 cells (AID 1347109); also: nearly all actives have a fitted effect of over 45% in size;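 as to activity change, negative = cytotoxic: plate controls were DMSO for no effect and bortezomib for full effect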
# Summary of the method: (§2)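 Cells (500-1,000/well) in growth media were settled 5 h at 37 degrees C, then given compounds for 48 h. Viability was read as CellTiter-Glo luminescence. Primary runs used MIPE at 11 points (0.78 nM-46 µM) and NPC at 8 points (0.59 nM-46 µM); follow-ups used 11 points.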
# [6] = qHTS of pediatric cancer cell lines to identify multiple opportunities for drug repurposing: Confirmatory screen for A673 cells (AID 1347110);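 also: cells exposed to compound for 48 h before the viability read; nearly all actives have a fitted effect of over 65% in size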
# Summary of the method: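 Viability was read as ATP luminescence (CellTiter-Glo) after 48 h of compound exposure at 37 C in A673 cells seeded at 500-1,000/well. Titrations reached 46 uM final, with 11 points in the confirmatory screen. Concentration-response curves were fitted directly.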
# [7] = qHTS of pediatric cancer cell lines to identify multiple opportunities for drug repurposing: Confirmatory screen for SK-N-MC cells (AID 1347111);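 also: cells exposed to compound for 48 h before the readout; nearly all actives have a fitted effect of over 70% in size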
# Summary of the method: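 Metabolically active cells were quantified by ATP-dependent luminescence (CellTiter-Glo, 15 min at room temperature) following 48 h treatment. Cells had been plated at 500-1,000 per well and settled for 5 h beforehand.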
# [8] = qHTS of pediatric cancer cell lines to identify multiple opportunities for drug repurposing: Confirmatory screen for BT-12 cells (AID 1347112); also: nearly all actives have a fitted effect of over 55% in size; as to activity change, negative = cytotoxic: % is scaled to controls: 0 for no effect and ±100 for the full control effect
# Summary of the method: as §2
# [9] = qHTS of pediatric cancer cell lines to identify multiple opportunities for drug repurposing: Primary screen for control Hh wild type fibroblast cells (AID 1347106); also: nearly all actives have a fitted effect of over 55% in size;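 as to activity change, negative = cytotoxic: series mostly up to about 46 µM; % is scaled to controls: 0 for no effect and ±100 for the full control effect; a drop in luminescence marks cytotoxicity and a rise apparent proliferation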
# Summary of the method: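 Viability after 48 h compound treatment at 37C, 500-1,000 cells/well, read as ATP luminescence with CellTiter-Glo. Primary screens used 11-point (MIPE, 0.78 nM-46 µM) or 8-point (NPC, 0.59 nM-46 µM) final concentrations; follow-up screens used 11-point dilutions.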
# [10] = qHTS of pediatric cancer cell lines to identify multiple opportunities for drug repurposing: Primary screen for Rh30 cells (AID 1347107); also: nearly all actives have a fitted effect of over 75% in size; as to activity change, negative = cytotoxic: series mostly up to about 46 µM; % is scaled to controls: 0 for no effect and ±100 for the full control effect
# Summary of the method: as §2
# Potency is read from the fitted curve at half-maximal effect.
SMILES,Potency [1],Potency [2],Potency [3],Potency [4],Potency [5],Potency [6],Potency [7],Potency [8],Potency [9],Potency [10],"activity change, negative = cytotoxic [10]"
Cc1ccc2nc(NCCN)c3ncc(C)n3c2c1,24.3 µM (active),13.2 µM (active),18.7 µM (active),18.7 µM (active),,,,,,,
CCNC(=O)Nc1ccc(-c2nc3c(c(N4CCOC[C@H]4C)n2)CCN(C2COC2)C3)cc1,0.485 µM (active),1.05 µM (active),0.743 µM (active),1.48 µM (active),,,,,,,
C[C@H](NCc1ccc(OCc2cccc(F)c2)cc1)C(N)=O,4.85 µM (active),16.6 µM (active),18.7 µM (active),18.7 µM (active),,,,,,,
C[C@@]12C(=O)OC(=O)[C@@]1(C)C1CCC2O1,2.43 µM (active),5.9 µM (active),1.87 µM (active),3.72 µM (active),3.29 µM (active),9.27 µM (active),6.57 µM (active),8.27 µM (active),,,
CC(C)C[C@H](NC(=O)CNC(=O)c1cc(Cl)ccc1Cl)B1OC(=O)CC(CC(=O)O)(C(=O)O)O1 (some centres not stated),0.193 µM (active),0.332 µM (active),0.148 µM (active),0.296 µM (active),0.261 µM (active),0.293 µM (active),0.131 µM (active),0.414 µM (active),1.05 µM (active),,
O=C1NC(=O)C(=Cc2ccc3nccc(-c4ccncc4)c3c2)S1,0.0385 µM (active),0.372 µM (active),0.0743 µM (active),0.59 µM (active),6.57 µM (active),4.65 µM (active),,,,1.48 µM (active),
CC(C)N1[N]C(=C2C=c3cc(O)ccc3=N2)c2c(N)ncnc21,0.273 µM (active),1.66 µM (active),1.18 µM (active),1.05 µM (active),10.4 µM (active),4.14 µM (active),2.33 µM (active),13.1 µM (active),,5.9 µM (active),
C=Cc1c(C)c2cc3nc(cc4[nH]c(cc5nc(cc1[nH]2)C(C)=C5CCC(=O)O)c(CCC(=O)OC)c4C)[C@@]1(C)C3=CC=C(C(=O)OC)[C@H]1C(=O)OC,0.769 µM (active),0.105 µM (active),1.18 µM (active),0.0743 µM (active),inactive,,,inactive,,inactive,
C[C@H](NCc1ccc2c(c1)nc(NC(=O)c1ccc(-c3cn[nH]c3)s1)n2CCc1ccccc1)C(C)(C)C,1.09 µM (active),3.72 µM (active),2.96 µM (active),2.35 µM (active),1.04 µM (active),0.928 µM (active),0.928 µM (active),2.93 µM (active),,14.8 µM (active),
CON=C(C(=O)N[C@@H]1C(=O)N2C(C(=O)O)=C(CSC(=O)c3ccco3)CS[C@H]12)c1csc(N)n1,inactive,inactive,inactive,,,,,,,inactive,
O=C(NC1CC1)c1cccc(-c2ccc3c(NC(=O)C4CC4)n[nH]c3c2)c1,3.85 µM (active),0.935 µM (active),1.48 µM (active),2.96 µM (active),,4.14 µM (active),8.27 µM (active),,,inactive,
COC1=C2C[C@@H](C)C[C@H](OC)[C@@H](O)[C@@H](C)C=C(C)[C@H](OC(N)=O)[C@@H](OC)C=CC=C(C)C(=O)NC(=CC1=O)C2=O,6.85 µM (active),5.26 µM (active),14.8 µM (active),7.43 µM (active),1.31 µM (active),2.61 µM (active),1.04 µM (active),,,,
OC[C@@H](O)[C@@H](O)[C@H](O)[C@@H](O)CO,inactive,inactive,inactive,inactive,,,,,,inactive,
CC(=O)N1CCN(c2ccc(OCc3nn(C)c(C)c3-c3cccc4c(CCCOc5cccc6ccccc56)c(C(=O)O)n(Cc5cccnc5)c34)cc2)CC1,0.109 µM (active),1.66 µM (active),14.8 µM (active),0.743 µM (active),inactive,,20.8 µM (active),inactive,0.526 µM (active),,
O=C1c2c(O)cccc2[C@@H]([C@@H]2O[C@H](CO)[C@@H](O)[C@H](O)[C@H]2O)c2cc(CO)cc(O)c21,inactive,inactive,inactive,,inactive,inactive,,,,inactive,
C#C[C@]1(O)CC[C@@H]2[C@@H]3CCc4cc(O)ccc4[C@H]3CC[C@@]21C,30.6 µM (active),18.7 µM (active),23.5 µM (active),23.5 µM (active),,,,,inactive,,

SMILES,Potency [1],Potency [2],Potency [3],Potency [4],Potency [5],Potency [6],Potency [7],Potency [8],Potency [9],Potency [10],"activity change, negative = cytotoxic [10]"
Cc1cn([C@@H]2O[C@H](CO)[C@@H](O)[C@H]2F)c(=O)[nH]c1=O,inactive,inactive,inactive,inactive,,,,,,inactive,
CC(C=CC1=C(C)CCCC1(C)C)=CC=CC(C)=CC(=O)Nc1ccc(O)cc1,17.7 µM (active),34 µM (active),27 µM (active),7.62 µM (active),42.7 µM (active),0.38 µM (active),2.4 µM (active),24 µM (active),,42.9 µM (active),
C=C1C(=CC=C2CCC[C@]3(C)[C@@H]([C@H](C)CCCC(C)(C)O)CC[C@@H]23)C[C@@H](O)C[C@@H]1O,7.69 µM (active),9.35 µM (active),11.8 µM (active),5.9 µM (active),inactive,inactive,,,inactive,,
CCCCCCCCCCCCCCCC(=O)OC[C@@H](NC(=O)C(Cl)Cl)[C@H](O)c1ccc([N+](=O)[O-])cc1,inactive,inactive,inactive,inactive,,,,,,inactive,
COc1ccc([C@@H]2CNC(=O)C2)cc1OC1CCCC1,inactive,3.32 µM (active),5.9 µM (active),3.72 µM (active),,,,,,,
C=CC(=O)Nc1ccc2ncnc(Nc3ccc(OCc4cccc(F)c4)c(Cl)c3)c2c1,0.0043 µM (active),0.0296 µM (active),0.296 µM (active),0.235 µM (active),14.7 µM (active),3.29 µM (active),7.37 µM (active),10.4 µM (active),inactive,,
Oc1cc(-c2nc(-c3ccccc3)[nH]c2-c2ccncc2)ccc1Cl,24.3 µM (active),2.09 µM (active),11.8 µM (active),,,,3.69 µM (active),2.33 µM (active),inactive,,
CC(C)[C@H](CO)Nc1nc(Nc2cccc(Cl)c2)c2ncn(C(C)C)c2n1,13.7 µM (active),18.7 µM (active),2.96 µM (active),11.8 µM (active),,,,,inactive,,
CCOC(=O)C=C[C@H](C[C@@H]1CCNC1=O)NC(=O)[C@@H](CC(=O)[C@@H](NC(=O)c1cc(C)on1)C(C)C)Cc1ccc(F)cc1,inactive,inactive,inactive,inactive,,,,,inactive,,
CCN(CC)CCNC(=O)c1c(C)[nH]c(C=C2C(=O)Nc3ccc(F)cc32)c1C,1.4 µM (active),9.59 µM (active),13.6 µM (active),13.6 µM (active),10.7 µM (active),10.7 µM (active),,33.9 µM (active),17.1 µM (active),,
COc1ccc(Nc2cc(-c3cnc(N)nc3)nc(N3CCOCC3)n2)cn1,0.385 µM (active),4.18 µM (active),3.72 µM (active),2.96 µM (active),8.27 µM (active),9.27 µM (active),6.57 µM (active),,,5.9 µM (active),
O=C(Nc1cc2cc[nH]c2cn1)c1ccccc1,10.9 µM (active),14.8 µM (active),14.8 µM (active),18.7 µM (active),10.4 µM (active),1.65 µM (active),2.61 µM (active),14.7 µM (active),,,
C[C@H]1[C@@H](OC(=O)CCC(=O)O)O[C@@H]2O[C@@]3(C)CC[C@@H]4[C@H](C)CC[C@@H]1[C@@]24OO3,1.09 µM (active),1.66 µM (active),18.7 µM (active),2.35 µM (active),14.7 µM (active),2.33 µM (active),3.29 µM (active),,,,
CC[C@]12C=CCN3CC[C@@]4(c5cc([C@@]6(C(=O)OC)C[C@H]7C[C@@H](C(C)(F)F)CN(Cc8c6[nH]c6ccccc86)C7)c(OC)cc5N(C)[C@H]4[C@@](O)(C(=O)OC)[C@H]1OC(C)=O)[C@@H]32,0.0193 µM (active),0.0059 µM (active),,,inactive,0.522 µM (active),9.27 µM (active),inactive,,inactive,
Nc1ccn(C2CO[C@H](CO)O2)c(=O)n1 (some centres not stated),inactive,inactive,,inactive,,,,,inactive,,
CCC(C=C[C@@H]1OC(=O)C=C[C@H]1C)=C[C@H](C)CC=CC(C)=C[C@@H](C)C(=O)[C@@H](C)[C@H](O)[C@@H](C)CC(C)=CC(=O)O,0.128 µM (active),0.0782 µM (active),,0.0247 µM (active),,0.0322 µM (active),0.0064 µM (active),0.0161 µM (active),,,-1.27% [at 1.86 µM]
